This passage reports binding signal results from paper PMC7862700, “An all-to-all approach to the identification of sequence-specific readers for epigenetic DNA modifications on cytosine”.

Common to all, as to assay: DAPPL (digital affinity profiling via proximity ligation, sequencing); 10 mM Tris-HCl pH 7.5, 50 mM NaCl, 1 mM DTT, 4% glycerol, room temperature, 30 min; GST-TFs on glutathione beads, 16-mer random dsDNA library, 0.1% formaldehyde crosslink after washing; high values mean tight binding
In one experiment the target is T1, FEV (Homo sapiens, UniProt Q99581 1-238).
T1 sequence: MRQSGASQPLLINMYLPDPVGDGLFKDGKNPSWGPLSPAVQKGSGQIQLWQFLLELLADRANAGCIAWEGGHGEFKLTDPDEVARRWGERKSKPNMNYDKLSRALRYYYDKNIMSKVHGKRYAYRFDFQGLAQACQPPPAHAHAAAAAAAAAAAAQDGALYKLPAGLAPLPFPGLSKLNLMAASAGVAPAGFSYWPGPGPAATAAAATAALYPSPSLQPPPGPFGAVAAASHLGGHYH
As to conditions: protein: recombinant; tags: N-terminal GST; dsDNA, one strand shown. In a few lines: (§1)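 Human transcription factors fused to GST were expressed in yeast, captured on glutathione beads, given DNA barcodes and pooled with a GST-only negative control. Pools were incubated with 200 nmole of a 16-mer random double-stranded DNA library in Tris/NaCl/DTT/glycerol buffer at room temperature for 30 min. They were then washed, crosslinked with 0.1% formaldehyde, proximity-ligated (BsaI/T4 ligase, 1 h, 37 °C), PCR-amplified and sequenced on an Illumina NextSeq500. Binding signal is each 6-mer's read frequency for a factor divided by its frequency for the GST control.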

The next experiment addresses ETV5 (Homo sapiens, UniProt P41161 1-510). Particulars: protein: recombinant; tags: N-terminal GST; dsDNA, one strand shown. In a few lines:
as §1

The next experiment concerns the target HSF1 (Homo sapiens, UniProt Q00613 1-529). Particulars: protein: recombinant; tags: N-terminal GST; chain copies: 3; dsDNA, one strand shown. In a few lines:
as §1

For a further experiment, the target named is T2, SPIC (Homo sapiens, UniProt Q8N5J4 1-248).
T2 sequence: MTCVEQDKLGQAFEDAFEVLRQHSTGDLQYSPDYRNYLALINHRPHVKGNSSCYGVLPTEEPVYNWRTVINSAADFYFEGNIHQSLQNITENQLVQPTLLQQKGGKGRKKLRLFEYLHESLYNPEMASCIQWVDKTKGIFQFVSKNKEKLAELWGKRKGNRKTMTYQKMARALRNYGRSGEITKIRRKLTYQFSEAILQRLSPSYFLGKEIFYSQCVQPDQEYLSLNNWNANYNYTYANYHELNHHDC
As to conditions: protein: recombinant; tags: N-terminal GST; dsDNA, one strand shown. The gist of the method:
as §1

For the next experiment, the target named is ELF4 (Homo sapiens, UniProt Q99607 1-663). As to conditions: protein: recombinant; tags: N-terminal GST; dsDNA, one strand shown. The gist of the method: as §1
Sequence of ELF4 (Q99607 whole entry): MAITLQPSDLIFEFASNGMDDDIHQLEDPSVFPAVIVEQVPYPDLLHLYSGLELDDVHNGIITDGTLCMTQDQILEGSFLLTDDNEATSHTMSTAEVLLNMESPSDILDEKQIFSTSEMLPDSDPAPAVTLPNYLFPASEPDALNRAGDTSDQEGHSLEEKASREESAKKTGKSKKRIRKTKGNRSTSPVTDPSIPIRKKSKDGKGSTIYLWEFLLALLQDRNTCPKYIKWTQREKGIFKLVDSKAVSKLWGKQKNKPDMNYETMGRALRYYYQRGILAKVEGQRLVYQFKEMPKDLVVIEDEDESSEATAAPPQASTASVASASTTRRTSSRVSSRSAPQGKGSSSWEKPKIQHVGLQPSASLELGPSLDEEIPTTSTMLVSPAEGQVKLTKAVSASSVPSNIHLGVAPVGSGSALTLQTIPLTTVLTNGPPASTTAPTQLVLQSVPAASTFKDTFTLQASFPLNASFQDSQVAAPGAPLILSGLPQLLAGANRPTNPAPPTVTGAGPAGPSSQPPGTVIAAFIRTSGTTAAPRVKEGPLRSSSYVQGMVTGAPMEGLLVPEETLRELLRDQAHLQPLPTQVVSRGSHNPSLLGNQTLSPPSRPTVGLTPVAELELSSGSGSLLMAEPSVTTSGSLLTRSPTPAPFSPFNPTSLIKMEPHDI
The target in a further experiment is T3, ELK4 (Homo sapiens, UniProt P28324-2 1-405).
T3 sequence: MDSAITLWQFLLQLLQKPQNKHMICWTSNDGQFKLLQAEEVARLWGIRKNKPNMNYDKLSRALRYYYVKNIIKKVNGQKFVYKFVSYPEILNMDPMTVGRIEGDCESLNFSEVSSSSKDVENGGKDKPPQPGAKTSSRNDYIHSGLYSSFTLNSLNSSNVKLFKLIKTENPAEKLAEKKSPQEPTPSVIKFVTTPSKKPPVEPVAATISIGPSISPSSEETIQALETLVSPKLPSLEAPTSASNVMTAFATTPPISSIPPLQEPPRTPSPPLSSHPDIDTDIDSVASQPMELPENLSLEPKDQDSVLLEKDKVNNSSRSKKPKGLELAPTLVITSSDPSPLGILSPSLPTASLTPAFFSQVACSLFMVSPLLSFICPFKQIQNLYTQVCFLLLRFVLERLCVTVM
Particulars: protein: recombinant; tags: N-terminal GST; dsDNA, one strand shown. In a few lines: as §1

For another experiment, the target named is T4, ETV2 (Homo sapiens, UniProt O00321 1-342).
T4 sequence: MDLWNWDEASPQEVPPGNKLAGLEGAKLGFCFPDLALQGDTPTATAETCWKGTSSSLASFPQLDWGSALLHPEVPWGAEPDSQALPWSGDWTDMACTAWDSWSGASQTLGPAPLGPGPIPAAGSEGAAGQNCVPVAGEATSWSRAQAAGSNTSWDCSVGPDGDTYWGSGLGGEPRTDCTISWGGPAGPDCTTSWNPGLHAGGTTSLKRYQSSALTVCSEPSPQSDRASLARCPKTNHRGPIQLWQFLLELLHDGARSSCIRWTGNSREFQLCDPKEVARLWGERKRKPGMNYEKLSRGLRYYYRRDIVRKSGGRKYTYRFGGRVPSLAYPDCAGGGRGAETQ
As to conditions: protein: recombinant; tags: N-terminal GST; dsDNA, one strand shown. The gist of the method:
as §1

In the next experiment the target is T5, ELF3 (Homo sapiens, UniProt P78545 1-371).
T5 sequence: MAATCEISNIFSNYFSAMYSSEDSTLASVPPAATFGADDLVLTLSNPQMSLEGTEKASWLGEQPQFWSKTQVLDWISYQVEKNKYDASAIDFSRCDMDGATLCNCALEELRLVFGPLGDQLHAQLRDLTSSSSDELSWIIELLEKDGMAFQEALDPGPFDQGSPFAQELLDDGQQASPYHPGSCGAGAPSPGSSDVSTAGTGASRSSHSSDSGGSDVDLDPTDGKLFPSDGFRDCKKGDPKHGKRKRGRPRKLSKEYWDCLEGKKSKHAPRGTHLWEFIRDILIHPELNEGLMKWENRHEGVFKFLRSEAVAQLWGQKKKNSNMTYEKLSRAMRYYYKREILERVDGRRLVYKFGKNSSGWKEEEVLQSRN
Particulars: protein: recombinant; tags: N-terminal GST; dsDNA, one strand shown. In a few lines: as §1

A further experiment concerns the target CRX (Homo sapiens, UniProt O43186 1-299). As to conditions: protein: recombinant; tags: N-terminal GST; dsDNA, one strand shown. The gist of the method: as §1
A further experiment has as its target ETV1 (Homo sapiens, UniProt P50549 1-477). Particulars: protein: recombinant; tags: N-terminal GST; dsDNA, one strand shown. In a few lines:
as §1

In another experiment the target is T6, ERF (Homo sapiens, UniProt P50548 1-548).
T6 sequence: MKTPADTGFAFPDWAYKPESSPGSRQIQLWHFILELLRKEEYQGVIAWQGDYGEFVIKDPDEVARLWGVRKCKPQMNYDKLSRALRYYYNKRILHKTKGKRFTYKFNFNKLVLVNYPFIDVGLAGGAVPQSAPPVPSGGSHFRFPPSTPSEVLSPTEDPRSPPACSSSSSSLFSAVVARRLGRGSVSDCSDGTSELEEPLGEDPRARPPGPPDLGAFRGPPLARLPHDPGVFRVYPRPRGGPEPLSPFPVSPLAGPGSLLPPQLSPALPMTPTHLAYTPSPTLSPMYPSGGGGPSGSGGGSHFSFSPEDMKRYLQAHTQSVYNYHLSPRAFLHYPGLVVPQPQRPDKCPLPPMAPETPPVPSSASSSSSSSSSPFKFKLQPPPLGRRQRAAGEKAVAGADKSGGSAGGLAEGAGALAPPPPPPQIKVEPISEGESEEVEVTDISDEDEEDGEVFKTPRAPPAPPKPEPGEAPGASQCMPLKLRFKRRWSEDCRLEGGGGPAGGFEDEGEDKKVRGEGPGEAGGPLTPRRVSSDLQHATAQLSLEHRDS
As to conditions: protein: recombinant; tags: N-terminal GST; dsDNA, one strand shown. In a few lines:
as §1

A further experiment has as its target T7, ETV3L (Homo sapiens, UniProt Q6ZN32 1-361).
T7 sequence: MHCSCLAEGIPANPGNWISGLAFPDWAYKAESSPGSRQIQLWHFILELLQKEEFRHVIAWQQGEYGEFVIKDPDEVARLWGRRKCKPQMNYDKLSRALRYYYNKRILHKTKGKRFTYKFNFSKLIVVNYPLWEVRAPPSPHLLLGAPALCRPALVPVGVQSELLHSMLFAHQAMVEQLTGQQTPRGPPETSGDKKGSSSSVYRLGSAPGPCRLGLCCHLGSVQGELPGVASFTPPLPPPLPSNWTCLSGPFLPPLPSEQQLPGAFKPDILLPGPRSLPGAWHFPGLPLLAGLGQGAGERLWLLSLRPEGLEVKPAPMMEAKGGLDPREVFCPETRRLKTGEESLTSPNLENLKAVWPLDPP
Particulars: protein: recombinant; tags: N-terminal GST; dsDNA, one strand shown. The gist of the method:
as §1

The next experiment addresses T8, ETS2 (Homo sapiens, UniProt P15036 1-469).
T8 sequence: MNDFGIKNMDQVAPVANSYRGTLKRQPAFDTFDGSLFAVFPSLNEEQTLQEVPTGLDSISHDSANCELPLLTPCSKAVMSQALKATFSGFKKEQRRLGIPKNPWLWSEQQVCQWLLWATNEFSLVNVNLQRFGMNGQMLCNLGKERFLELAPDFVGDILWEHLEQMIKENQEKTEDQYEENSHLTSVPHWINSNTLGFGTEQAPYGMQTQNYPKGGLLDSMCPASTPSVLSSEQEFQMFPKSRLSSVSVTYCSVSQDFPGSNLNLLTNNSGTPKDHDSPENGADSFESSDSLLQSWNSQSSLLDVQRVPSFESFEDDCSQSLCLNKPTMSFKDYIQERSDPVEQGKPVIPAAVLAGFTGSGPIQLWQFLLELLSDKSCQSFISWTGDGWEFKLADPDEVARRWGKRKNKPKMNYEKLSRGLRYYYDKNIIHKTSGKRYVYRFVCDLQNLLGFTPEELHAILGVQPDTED
Particulars: protein: recombinant; tags: N-terminal GST; dsDNA, one strand shown. The gist of the method: as §1

The target in a further experiment is T9, SPDEF (Homo sapiens, UniProt O95238 1-335).
T9 sequence: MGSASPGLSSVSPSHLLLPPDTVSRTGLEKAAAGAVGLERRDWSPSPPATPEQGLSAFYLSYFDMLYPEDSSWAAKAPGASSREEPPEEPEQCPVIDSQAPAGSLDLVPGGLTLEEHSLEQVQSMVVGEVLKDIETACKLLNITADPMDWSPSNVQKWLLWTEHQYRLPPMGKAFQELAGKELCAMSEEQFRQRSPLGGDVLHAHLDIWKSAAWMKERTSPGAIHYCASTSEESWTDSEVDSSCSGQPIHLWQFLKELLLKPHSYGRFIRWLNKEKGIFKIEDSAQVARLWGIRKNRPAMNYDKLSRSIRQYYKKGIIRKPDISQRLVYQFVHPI
As to conditions: protein: recombinant; tags: N-terminal GST; dsDNA, one strand shown. The gist of the method:
as §1

The next experiment deals with T10, ETV7 (Homo sapiens, UniProt Q9Y603 1-341).
T10 sequence: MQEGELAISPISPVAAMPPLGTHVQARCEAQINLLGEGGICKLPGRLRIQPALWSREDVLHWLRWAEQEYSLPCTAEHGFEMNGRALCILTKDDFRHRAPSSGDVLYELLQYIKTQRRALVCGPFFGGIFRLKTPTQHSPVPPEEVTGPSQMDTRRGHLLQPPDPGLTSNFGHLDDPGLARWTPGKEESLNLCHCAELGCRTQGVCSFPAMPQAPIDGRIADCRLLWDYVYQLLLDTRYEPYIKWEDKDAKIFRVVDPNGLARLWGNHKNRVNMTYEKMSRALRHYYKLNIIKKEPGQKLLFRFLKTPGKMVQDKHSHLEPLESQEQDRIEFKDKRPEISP
Particulars: protein: recombinant; tags: N-terminal GST; dsDNA, one strand shown. The gist of the method:
as §1

The next experiment has as its target T11, ELF5 (Homo sapiens, UniProt Q9UKW6-2 1-255).
T11 sequence: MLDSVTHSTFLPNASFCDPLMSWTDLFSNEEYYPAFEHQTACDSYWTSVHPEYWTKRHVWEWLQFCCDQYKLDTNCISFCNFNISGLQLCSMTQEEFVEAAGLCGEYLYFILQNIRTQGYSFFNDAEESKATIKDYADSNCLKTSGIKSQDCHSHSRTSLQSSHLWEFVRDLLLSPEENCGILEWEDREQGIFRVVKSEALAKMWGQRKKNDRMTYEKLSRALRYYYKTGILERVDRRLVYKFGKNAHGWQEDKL
Particulars: protein: recombinant; tags: N-terminal GST; dsDNA, one strand shown. The gist of the method: as §1

The next experiment concerns the target T12, ETV3 (Homo sapiens, UniProt P41162-2 1-143).
T12 sequence: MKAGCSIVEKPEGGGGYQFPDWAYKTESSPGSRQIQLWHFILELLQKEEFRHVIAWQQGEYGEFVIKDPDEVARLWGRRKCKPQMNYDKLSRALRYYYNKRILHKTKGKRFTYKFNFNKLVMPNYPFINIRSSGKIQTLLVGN
As to conditions: protein: recombinant; tags: N-terminal GST; dsDNA, one strand shown. The gist of the method: as §1

The next experiment addresses ETV6 (Homo sapiens, UniProt P41212 1-452). Particulars: protein: recombinant; tags: N-terminal GST; dsDNA, one strand shown. The gist of the method:
as §1

Sequence of ETV1 (P50549 whole entry): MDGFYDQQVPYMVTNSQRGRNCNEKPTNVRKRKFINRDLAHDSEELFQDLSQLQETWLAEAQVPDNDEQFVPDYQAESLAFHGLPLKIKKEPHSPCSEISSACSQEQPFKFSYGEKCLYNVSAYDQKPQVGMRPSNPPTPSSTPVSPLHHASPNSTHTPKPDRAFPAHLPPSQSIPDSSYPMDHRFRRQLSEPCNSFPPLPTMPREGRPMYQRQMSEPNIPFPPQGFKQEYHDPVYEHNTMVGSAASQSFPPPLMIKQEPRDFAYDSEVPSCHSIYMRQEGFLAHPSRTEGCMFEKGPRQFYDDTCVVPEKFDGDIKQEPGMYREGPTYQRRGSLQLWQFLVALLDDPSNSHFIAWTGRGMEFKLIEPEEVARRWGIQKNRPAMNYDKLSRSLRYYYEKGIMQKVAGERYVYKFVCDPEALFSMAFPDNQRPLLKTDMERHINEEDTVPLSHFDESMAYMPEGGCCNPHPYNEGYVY
Sequence of ETV5 (P41161 whole entry): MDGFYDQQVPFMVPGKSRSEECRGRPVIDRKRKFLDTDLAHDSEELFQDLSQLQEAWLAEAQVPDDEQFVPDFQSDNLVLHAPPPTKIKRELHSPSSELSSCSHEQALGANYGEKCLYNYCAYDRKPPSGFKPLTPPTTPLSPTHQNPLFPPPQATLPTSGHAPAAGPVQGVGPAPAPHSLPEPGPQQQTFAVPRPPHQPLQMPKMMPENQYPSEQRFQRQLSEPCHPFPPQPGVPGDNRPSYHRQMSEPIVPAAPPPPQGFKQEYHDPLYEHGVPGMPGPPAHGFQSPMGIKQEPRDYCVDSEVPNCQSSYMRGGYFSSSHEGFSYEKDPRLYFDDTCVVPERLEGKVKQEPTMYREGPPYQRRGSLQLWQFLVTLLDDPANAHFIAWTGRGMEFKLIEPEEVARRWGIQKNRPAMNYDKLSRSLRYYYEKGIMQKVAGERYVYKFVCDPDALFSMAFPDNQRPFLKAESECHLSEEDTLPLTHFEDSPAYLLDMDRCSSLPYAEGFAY
Sequence of CRX (O43186 whole entry): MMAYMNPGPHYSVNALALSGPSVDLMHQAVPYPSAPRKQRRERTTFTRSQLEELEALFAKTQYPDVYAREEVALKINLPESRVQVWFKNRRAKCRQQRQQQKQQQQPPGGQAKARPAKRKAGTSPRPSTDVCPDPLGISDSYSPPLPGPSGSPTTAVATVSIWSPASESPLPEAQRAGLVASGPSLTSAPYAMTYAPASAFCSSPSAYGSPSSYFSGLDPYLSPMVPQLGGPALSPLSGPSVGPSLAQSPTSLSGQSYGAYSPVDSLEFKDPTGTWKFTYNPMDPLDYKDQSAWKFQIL
Sequence of HSF1 (Q00613 whole entry): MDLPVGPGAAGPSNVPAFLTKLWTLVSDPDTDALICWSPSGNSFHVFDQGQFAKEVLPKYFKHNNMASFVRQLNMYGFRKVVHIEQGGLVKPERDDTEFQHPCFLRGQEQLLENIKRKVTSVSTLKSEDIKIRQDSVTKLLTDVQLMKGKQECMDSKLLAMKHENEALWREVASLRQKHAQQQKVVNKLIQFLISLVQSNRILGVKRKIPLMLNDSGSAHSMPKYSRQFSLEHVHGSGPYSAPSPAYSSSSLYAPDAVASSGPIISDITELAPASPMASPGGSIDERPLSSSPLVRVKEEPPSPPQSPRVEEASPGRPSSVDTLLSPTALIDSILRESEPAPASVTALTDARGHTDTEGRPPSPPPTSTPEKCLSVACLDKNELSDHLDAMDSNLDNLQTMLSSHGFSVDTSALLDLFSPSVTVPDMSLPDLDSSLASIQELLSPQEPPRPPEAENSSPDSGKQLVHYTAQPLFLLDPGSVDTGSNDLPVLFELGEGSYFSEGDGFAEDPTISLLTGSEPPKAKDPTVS
Sequence of ETV6 (P41212 whole entry): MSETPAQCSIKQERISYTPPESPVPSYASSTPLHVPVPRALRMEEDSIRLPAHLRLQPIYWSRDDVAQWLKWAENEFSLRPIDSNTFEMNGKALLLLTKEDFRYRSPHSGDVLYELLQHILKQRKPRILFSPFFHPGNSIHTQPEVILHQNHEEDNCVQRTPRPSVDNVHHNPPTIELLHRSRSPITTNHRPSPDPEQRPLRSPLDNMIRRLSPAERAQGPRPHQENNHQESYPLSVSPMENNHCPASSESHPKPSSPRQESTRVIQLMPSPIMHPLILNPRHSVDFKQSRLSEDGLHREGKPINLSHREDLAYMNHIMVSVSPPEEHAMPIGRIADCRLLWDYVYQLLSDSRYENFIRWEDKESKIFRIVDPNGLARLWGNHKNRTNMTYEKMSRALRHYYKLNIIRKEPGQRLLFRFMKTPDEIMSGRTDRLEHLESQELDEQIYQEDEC

As to TTCGTT, the binding signal in the experiment with FEV was 1.3 fold enrichment (6-mer frequency, TF over GST control); in the experiment with ETV5, 1.4 fold enrichment (6-mer frequency, TF over GST control); with HSF1, 1.48 fold enrichment (6-mer frequency, TF over GST control); with SPIC it was 1.32 fold enrichment (6-mer frequency, TF over GST control); in the experiment with ELF4 it was 1.34 fold enrichment (6-mer frequency, TF over GST control); with ELK4, 1.37 fold enrichment (6-mer frequency, TF over GST control). Further, the binding signal with ETV2 is 1.46 fold enrichment (6-mer frequency, TF over GST control); with ELF3, 1.38 fold enrichment (6-mer frequency, TF over GST control); with CRX it was 1.3 fold enrichment (6-mer frequency, TF over GST control); with ETV1, 1.39 fold enrichment (6-mer frequency, TF over GST control); with ERF, 1.37 fold enrichment (6-mer frequency, TF over GST control); with ETV3L it was 1.37 fold enrichment (6-mer frequency, TF over GST control). In addition, the binding signal in the experiment with ETS2 is 1.3 fold enrichment (6-mer frequency, TF over GST control); with SPDEF it was 1.39 fold enrichment (6-mer frequency, TF over GST control); with ETV7, 1.55 fold enrichment (6-mer frequency, TF over GST control); with ELF5 it was 1.32 fold enrichment (6-mer frequency, TF over GST control); in the experiment with ETV3 it was 1.3 fold enrichment (6-mer frequency, TF over GST control); in the experiment with ETV6, 1.29 fold enrichment (6-mer frequency, TF over GST control).
